Structures are written as SMILES. Out of some 69,000 compounds screened, about 8,600 (12%) showed an effect of 50% or more. This is one part of a sample in which strong results are shown more often than they occur.

For the test, the system named is Plasmodium berghei. The test is described as follows: Screen against P. berghei liver stage (PbLuc), transformed with Luciferase, at 10uM. In kind it is functional, HepG2. The settings on record: tested at 10 uM.
Consider `O=S(=O)(c1ccc(Cl)cc1)N1CCc2nc(C3CCNCC3)ncc2C1`, for which the INHIBITION is 9.93%.

In the case of `CC(C)c1nc(CN2CCOC(Cn3cncn3)C2)cs1` (stereo not drawn), the INHIBITION is given as -33.9%.

As for `CC(C#N)CSc1ccccc1NCC(=O)NC1CCCCC1` (stereo not drawn), the INHIBITION stood at 54.4%.

In the case of `CNc1cncc(C2CCCN2C(=O)c2ccc3c(c2)OCCO3)n1` (stereo not drawn), the INHIBITION was 30.8%.

`O=C(NCCO)C1(Cc2ccccc2-c2ccncc2)CCOCC1`: the INHIBITION turned out to be -17.7%.

Consider `Cc1nnc(CN2CCCC2c2c(C)nn(C)c2Cl)o1` (stereo not drawn), for which the INHIBITION is recorded as 16.9%.

On to `c1ccc(Cn2cc(CNC3CCc4ncnn4C3)cn2)cc1` (stereo not drawn), for which the INHIBITION is given as 39.5%.

Take `COc1cc(C)sc1C(=O)NCCNc1ccccc1`: the INHIBITION was 43.1%.

Take `O=C(O)c1cc(-c2cn[nH]c2)cc(S(=O)(=O)N2CCSCC2)c1`: the INHIBITION is given as -4.927%.

With `Cn1cc(CN2CCCCC2c2ccc(-c3cccc(F)c3)nc2)cn1` (stereo not drawn), the INHIBITION stood at 62.9%.

With `Cc1nn2cccnc2c1C(=O)N1CCCC(n2ccnc2C)C1` (stereo not drawn), the INHIBITION is reported as 2.3%.

As for `COc1cc2c(cc1OC)C(=O)C(Sc1nncn1C)C2` (stereo not drawn), the INHIBITION amounted to 6.67%.

On to `Cc1cc(CN(C)CC2CCCCC2)no1`, for which the INHIBITION came out at 23.1%.

Take `Cc1nc(-c2ccoc2)n(CC(=O)N(C)CC(C)C)c1C`: the INHIBITION was 50%.

`COc1ccc([C@@H]2CN(Cc3ccncc3)C[C@H]2c2cc[nH]n2)cc1`: the INHIBITION was 39.3%.

In the case of `CC(=O)c1ccc(OCC(=O)c2cccn2C)cc1`, the INHIBITION is reported as -175%.

Take `CCn1nc(C)c2nc(C(C)C)nc(NCCCO)c21`: the INHIBITION was -9.48%.

Take `Cc1nc(C(C)(C)C)sc1C(=O)NCCNc1ncccn1`: the INHIBITION worked out at 10%.

Regarding `Cc1nnc2n1CCN(C(C)c1nnc(-c3cccs3)o1)C2` (stereo not drawn), the INHIBITION came to 13.5%.

On to `CSc1ccc(C(C(=O)O)N2CCC(CO)CC2)cc1` (stereo not drawn), for which the INHIBITION is reported as 53.9%.

Turning to `COCC(=O)N1CCN(C(=O)C2(c3ccc(C)c(OC)c3)CC2)CC1`, the INHIBITION came out at 50.9%.

In the case of `C=C(C)COc1cccc(C(=O)NCCCc2nnn[nH]2)c1`, the INHIBITION is reported as 9.41%.

As for `CCOCc1cnc2n1CCN(C(=O)Cc1ccccn1)C2C` (stereo not drawn), the INHIBITION is recorded as 37.8%.

For `O=C(Cn1c(C(F)F)cc2cccnc21)NC1CCCC1`, the INHIBITION is listed as 22%.

Regarding `Cn1cc(N2CC3(CCN(CC4CCOCC4)CC3)OCC2=O)cn1`, the INHIBITION is -24.5%.

As for `CN(C)S(=O)(=O)N1CCC(c2n[nH]cc2-c2ccnc(N)c2)C1` (stereo not drawn), the INHIBITION is reported as -9.215%.

Regarding `CC(C)OCCN1CCC(Nc2ncccn2)CC1`, the INHIBITION is 55.9%.

For the molecule `Cc1ccccc1CSc1ncccc1C(=O)N(C)C`, the INHIBITION was -13.2%.

For `Cn1ccnc1CN1CCC2(CC1)CC(NC(=O)c1ccccn1)CO2` (stereo not drawn), the INHIBITION was 28.4%.

`NC(=O)CN1CCC(C(=O)NCc2nc(-c3ccc(F)cc3)cs2)CC1`: the INHIBITION is 55.2%.

On to `Cc1cc(N)nc(SC2CCN(c3ccccc3)C2=O)n1` (stereo not drawn), for which the INHIBITION is on record as 6.94%.

For the molecule `O=C(c1cnn2c1OCCC2)N1CCC(Cc2ccccc2)CC1`, the INHIBITION worked out at 13.6%.

As to `CNC(=O)c1cnc(/C=C/c2cc(OC)cc(OC)c2)s1`, the INHIBITION is on record as -76.5%.

With `CCN(CC)S(=O)(=O)N(C)Cc1ccncc1`, the INHIBITION is given as 69.7%.

Turning to `O=c1ccc2c([nH]1)CCC(NCc1ccc(F)cc1)C2` (stereo not drawn), the INHIBITION is recorded as 45.1%.

Take `Cn1cc(CN2CCCC(O)C2)c(-c2ccccc2F)n1` (stereo not drawn): the INHIBITION is on record as 3.13%.

In the case of `Cc1nocc1C(=O)N1CCOC2(COCCN(CC3CC3)C2)C1` (stereo not drawn), the INHIBITION was 1.7%.

With `CC(C)c1noc(CN2CCOCC2C)n1` (stereo not drawn), the INHIBITION worked out at 17.5%.

Take `Cc1cnn(CC2CN(CC(=O)N(C)Cc3ccsc3)CCO2)c1` (stereo not drawn): the INHIBITION was -89%.

With `CCc1ncc(C(=O)N(CC)CCOC)cn1`, the INHIBITION is 29.2%.

For the molecule `CC(C)CN1C[C@@H]2C[C@H](C(=O)N3CCCC3)[C@H](C1)O2`, the INHIBITION worked out at 31.5%.

With `CCCc1nc(N2CCSCC2)c2c(n1)c(C)nn2CC`, the INHIBITION is given as -3.47%.

As to `CC1=NC2(CCN(CC(C)c3ccccc3)CC2)C(=O)N1` (stereo not drawn), the INHIBITION is given as 14%.

As to `CNS(=O)(=O)c1ccc(CNC(=O)N(C)C(C)COC)cc1` (stereo not drawn), the INHIBITION was 44.9%.

With `O=C(Nc1ccccc1)C1CN(CC2CCOCC2)CC12CCOCC2` (stereo not drawn), the INHIBITION was -42.9%.

Regarding `CCOC(=O)c1cnn(-c2cc(Oc3cccc(C)c3)ncn2)c1N`, the INHIBITION amounted to 51.6%.

On to `Cc1oc(-c2nc(C#N)c(NC(C)C)o2)cc1S(=O)(=O)N1CCCC1`, for which the INHIBITION worked out at 34.6%.

Consider `CCN(CC)C(=O)Cn1ccc2cc(NC(=O)C3CC3)ccc21`, for which the INHIBITION was 52.7%.

Regarding `Cn1ccnc1C(NCc1ccccc1)c1ccc(F)cc1` (stereo not drawn), the INHIBITION worked out at 32.9%.

In the case of `O=C(CCc1nc2cccnc2[nH]1)NCc1ccncc1`, the INHIBITION was -0.532%.

In the case of `Cc1ccc(-c2noc(Cn3nc(C(N)=O)ccc3=O)n2)cc1`, the INHIBITION turned out to be 28.2%.

`Cc1ccc(C(=O)Nc2ccc(OC3CCN(C)CC3)cc2)c(C)c1`: the INHIBITION is on record as 47%.

As to `CCO[C@@H]1CCN(C(=O)c2ccc[nH]2)[C@@H]1Cc1cnn(C)c1`, the INHIBITION is given as 29%.

The values are drawn from ChEMBL document CHEMBL4513216, “Probing the Open Global Health Chemical Diversity Library for Multistage-Active Starting Points for Next-Generation Antimalarials” (ACS Infect Dis, 2020).
